High-throughput results deposited in PubChem by National Center for Advancing Translational Sciences (NCATS).
Only some compounds are listed: those with a hit (about 21% of all), similar ones and a draw of the others.
IL1B secr inh: inflammasome signaling inhibition, IL-1 beta readout; actives 4.7% (n = 360,000); activity change, % at 57.5 µM; THP-1 LPS/ATP IL-1B secretion, AlphaLISA, 16 h; stronger effect = lower value; in the data active = activity change below about -50%; inconclusive = mostly about -30% to -49%; also: % is scaled to controls: 0 for no effect and ±100 for the full control effect
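THP-1 cells pretreated 1 hr with compounds (up to 57.5 uM final), then stimulated with LPS (250 ng/mL final) plus ATP (1.25 mM final); secreted IL-1B measured by AlphaLISA after 16 hr, decreased signal indicating inhibition.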
DT40 TDP1 CPT: DT40-hTDP1 cell growth loss with CPT. chicken DT40 Tdp1-/-;hTDP1 cells + 20 nM CPT, ATP luminescence, 48 h. Potency, µM (highest dose often 46.2 µM), for inactives: top-dose activity change, negative = growth inhibition, hits mostly inhibitors. actives 12% (n = 420,000). AID 686979; also: potency is read from the fitted curve at half-maximal effect; % is scaled to controls: 0 for no effect and ±100 for the full control effect; nearly all actives have a fitted effect of over 55% in size
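Chicken DT40 Tdp1-/- cells stably complemented with human TDP1 were seeded at 400 cells/well in medium containing 20 nM camptothecin, exposed to pin-transferred compounds, and grown at 37 °C for at least 48 hr. Viability was read as ATP luminescence.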
DT40 TDP1 no CPT: qHTS for Inhibitors of human tyrosyl-DNA phosphodiesterase 1 (TDP1): qHTS in cells in absence of CPT; Potency, µM (titrated, usually from 46.2 µM), for inactives: at the top dose activity change, negative = growth inhibition, usual class: inhibitors; DT40 Tdp1-/- hTDP1 cells, no CPT, ATP luminescence, 48 h; AID 686978, 2013; actives 15% (n = 420,000); also: potency is read from the fitted curve at half-maximal effect; % is scaled to controls: 0 for no effect and ±100 for the full control effect; nearly all actives have a fitted effect of over 55% in size
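Readout: luminescence from CellTiter-Glo after 30 min in the dark at RT. Cells: DT40 Tdp1-/- with stable hTDP1, 400/well. Exposure: compounds alone, ≥48 hr, 37 °C.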
D3 ag: agonists of human D3 dopamine receptor | max activation, % | AID 652048 | D3R DiscoveRx beta-arrestin cells, luminescence, 90 min | actives 0.58% (n = 410,000); in the data active = max activation above about 30%; also: 0% is about no effect
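Cells at 1500/well, incubated overnight, then treated with pinned compounds (dopamine as control) for 90 min at 37 degrees C. DiscoveRx reagent added for 30 - 60 minutes at room temperature; luminescence read.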
ClpP mod: qHTS Assay for Activators of ClpP | AID 651965, 2013 | purified B. subtilis ClpP, FRET peptide cleavage, 20 min | ATP-dependent Clp protease proteolytic subunit (Bacillus subtilis (strain 168)), P80244 | Potency, µM (top dose mostly 57.5 µM), inactives show top-dose activity change, negative = active | actives 1.9% (n = 340,000); active = well fitted falling curve with a large enough effect; inconclusive = small, poorly fitted or top-dose-only effect; inactive = no such curve, though single readings can be large or run the other way; also: potency is read from the fitted curve at half-maximal effect; the source files actives as falling curves though it sought activators and does not explain the sign; nearly all actives have a fitted effect of over 65% in size
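ClpP 10 microg/mL final, pH 8 Tris/KCl buffer with BSA, glycerol, Tween-20; compound pinned in; FRET-FV substrate; RT 20 min; Ex320/Em430; ΔFRET vs ADEP 5.8 microM, DMSO, no enzyme.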
DRD3 antagonist: antagonists of human D3 dopamine receptor. P35462. D3R cells, DiscoveRx beta-arrestin luminescence, antagonist mode; stronger effect = lower value. max response, negative = inhibition, %. actives 2.5% (n = 360,000). AID 652054; in the data active = max response below about -50%; inconclusive = no clear call, values can overlap the other calls; also: % is scaled to controls: 0 for no effect and ±100 for the full control effect
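Cells expressing the human receptor were seeded at 1500 cells/well, incubated overnight at 37 degrees C in 5% CO2, then exposed to library compounds with dopamine controls for 90 minutes at 37 degrees C before luminescent detection.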
* marks the source's active call; other numbers are inactive results; ? = inconclusive; nt = no result shown. Unless noted, calls follow the shape of the dose curve; as a rule, active = well fitted inhibition curve with a large enough effect; inconclusive = small, poorly fitted or top-dose-only effect; inactive = flat fitted curve, though single readings scatter.

SMILES	IL1B secr inh	DT40 TDP1 CPT	DT40 TDP1 no CPT	D3 ag	ClpP mod	DRD3 antagonist
O=C(CN1C(=O)/C(=C\c2cccc(F)c2)Oc2ccccc21)N1CCN(c2ccccn2)CC1	8	?	?	-2	-74%	11
Cn1c(/C(C#N)=C/C2CC=CCC2)nc2ccccc21 (stereo not drawn)	-96*	?	?	-18	-27%	?
CCOc1ccc(S(=O)(=O)NCc2ccc(C)cc2)c2cccnc12	9	17%	-8%	2	32µM*	8
O=C(Cc1coc(-c2ccc(F)cc2)n1)N1CCOCC1	-16	-22%	-19%	-14	-4%	-20
CC(=O)c1sc(NC(=O)c2cc(-c3ccccc3)nn2-c2ccccc2)nc1C	-61*	8.2µM*	6.5µM*	13	nt	6
Cc1ccc(C)c(N2CCN(S(=O)(=O)c3ccc4c(c3)CCCN4C(=O)C3CCC3)CC2)c1	nt	16µM*	18µM*	-6	0%	nt
CCOC(=O)c1cnc2ccc(C)cc2c1Nc1ccc(N(CC)CC)cc1	nt	12µM*	6.5µM*	-4	-5%	nt
Cc1[nH]c2ccccc2c1C1(O)C(=O)N(Cc2ccccc2)c2ccc(Cl)cc21 (stereo not drawn)	nt	6.5µM*	5.2µM*	2	-2%	nt
O=C(Nc1ccc(S(=O)(=O)NCC2CCCO2)cc1)c1ccc(Cl)cc1[N+](=O)[O-] (stereo not drawn)	-25	8.2µM*	?	3	nt	0
Cc1ccc(N2CCN(Cc3nnc(-c4ccc5c(c4)OCO5)o3)CC2)c(C)c1	nt	?	23µM*	4	-5%	nt
CC1(C)CC(=O)C(C=NCCN2CCN(C(=O)CCl)CC2)=C(O)C1	0	?	10µM*	-4	-4%	-12
COC(=O)c1ccc(COc2ccccc2/C=C(\C#N)C(=O)Nc2ccc(C)cc2)cc1	12	6.5µM*	5.2µM*	2	-1%	-10
COC(=O)c1ccc(Sc2nnnn2-c2ccccc2)c([N+](=O)[O-])c1	-10	16µM*	23µM*	-15	-4%	-21
CCOC(=O)c1ccc(NC(=O)c2nc(S(=O)(=O)Cc3ccccc3)ncc2Cl)cc1	-105*	0.46µM*	1.3µM*	-37	0%	?
CC(=O)N(Cc1ccco1)C1(C(=O)NC2CCCCC2)CCCCC1	5	?	?	3	0%	8
COc1ccc(N2CCN(C(CNC(=O)c3cccc(OC)c3)c3cccnc3)CC2)cc1 (stereo not drawn)	nt	?	?	2	-8%	nt
N#CC(C(=O)c1ccccc1)=C1SCCS1	-1	3%	-10%	-16	-1%	8
CCc1nnc(NC(=O)c2ccc3c(c2)C(=O)N(C(C)(C)C)C3=O)s1	8	-3%	-28%	38*	3%	-24
CCOc1ccc(NC(=O)C2CCN(C(=O)N3CC(C)Oc4ccc(Cl)cc43)CC2)cc1 (stereo not drawn)	nt	23µM*	15µM*	4	-1%	nt
Fc1ccc(-c2csc(NC3=NCCC3)n2)cc1	?	?	?	12	nt	20
Cc1cc2c(n1-c1ccc(C(=O)NCC(C)c3ccccc3)cc1)CCCC2 (stereo not drawn)	nt	23µM*	15µM*	3	-21%	nt
COc1ccc(-c2nc3sc(CCNC(=O)C(=O)Nc4cc(C)cc(C)c4)c(C)n3n2)cc1	nt	-3%	-19%	-23	0%	nt
CCOc1ccc(NC(C)=O)cc1	10	?	2%	2	0%	9
Cc1cc(C)c2cc(C(=O)N3CCN(c4ncccc4C(F)(F)F)CC3)[nH]c2c1	-20	?	15µM*	11	nt	10
Nc1[nH]c(=S)[nH]c(=O)c1-c1ccccc1	3	1%	-5%	-2	-4%	-56*
SMILES	IL1B secr inh	DT40 TDP1 CPT	DT40 TDP1 no CPT	D3 ag	ClpP mod	DRD3 antagonist
O=C(c1ccc2snnc2c1)N1CCN(c2ccccc2)CC1	-14	-6%	-19%	1	-2%	11
CCOc1ccc(NC(=O)N2CCN(Cc3cc(=O)n4nc(-c5ccc(OC)cc5)sc4n3)CC2)cc1	nt	-2%	-20%	5	-11%	nt
CCc1ccccc1NC(=O)CSC1=Nc2ccccc2C2=NC(Cc3ccccc3)C(=O)N12 (stereo not drawn)	nt	16µM*	?	-7	4%	nt
COc1ccc(-c2nsc(NC(=O)c3oc4ccccc4c3C)n2)cc1	nt	?	-29%	3	-9%	nt
c1ccc(Nc2c3c(nc4ncnn24)CCC3)cc1	6	-29%	-1%	6	2%	15
Cc1cccc(C(=O)N(Cc2nc(-c3ccc(Cl)cc3)no2)C(C)C)c1	nt	?	?	-8	0%	nt
Cc1ccccc1OCCC(=O)OCC(=O)Nc1ccc2[nH]c(=O)[nH]c2c1	8	-6%	6%	-5	32µM*	-2
COc1ccc(NC2=C(NC(C)=O)C(=O)c3ccccc3C2=O)cc1	-5	13µM*	18µM*	-22	-2%	?
CCOC(=O)C1(Cc2cccc(OC)c2)CCN(Cc2cccc3cnccc23)CC1	-6	18µM*	?	-15	-5%	-18
CC(C)c1ccc(C2(C)NC(=O)N(CC(=O)NC3CCCC(C)C3C)C2=O)cc1 (stereo not drawn)	?	?	21µM*	-4	1%	-9
COc1cccc(C(=O)OC(C)CN2CCCC2)c1 (stereo not drawn)	15	-3%	-1%	-2	1%	-6
